Data on 90 molecules can be found in PubChem BioAssay AID602281 (The Scripps Research Institute Molecular Screening Center, 2012).

Molecules are shown by their SMILES. Screen size: about 360,000 compounds; about 2,900 (0.81%) were called active. This excerpt belongs to a sample that is enriched for actives. Unmarked numbers belong to inactive results.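 Rule for the calls: active = inhibition above the mean inhibition across every tested compound plus 3 SD (cut at about 22% in these data); inactive = the rest.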

In the experiment the target is Perilipin-5 (Homo sapiens) + 1-acylglycerol-3-phosphate O-acyltransferase ABHD5 (Homo sapiens) (UniProt Q00G26+Q8WTS1). Description: ABHD5-PLIN5 interaction inhibitors, primary screen, cell lysate, split luciferase complementation, luminescence (AID 602281).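 Note: 0% = DMSO only wells and the 100% control is not disclosed.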 The conditions noted are these: Split G. princeps luciferase complementation, 4 h, at 4 µM, active compounds read high.
Perilipin-5 (Homo sapiens) + 1-acylglycerol-3-phosphate O-acyltransferase ABHD5 (Homo sapiens), sequence (Q00G26 whole entry, looked up): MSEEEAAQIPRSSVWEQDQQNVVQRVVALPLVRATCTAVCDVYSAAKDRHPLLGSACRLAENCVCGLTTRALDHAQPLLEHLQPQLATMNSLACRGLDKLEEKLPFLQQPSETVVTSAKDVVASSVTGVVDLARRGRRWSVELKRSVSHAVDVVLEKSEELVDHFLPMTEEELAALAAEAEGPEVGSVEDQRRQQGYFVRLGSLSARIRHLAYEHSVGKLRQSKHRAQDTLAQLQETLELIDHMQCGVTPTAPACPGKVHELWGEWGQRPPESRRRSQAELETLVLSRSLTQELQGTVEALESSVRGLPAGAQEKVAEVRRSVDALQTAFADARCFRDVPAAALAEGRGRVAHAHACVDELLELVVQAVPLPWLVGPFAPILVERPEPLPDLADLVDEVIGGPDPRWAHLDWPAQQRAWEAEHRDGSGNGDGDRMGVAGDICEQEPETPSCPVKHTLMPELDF
Perilipin-5 (Homo sapiens) + 1-acylglycerol-3-phosphate O-acyltransferase ABHD5 (Homo sapiens), sequence (Q8WTS1 whole entry, looked up): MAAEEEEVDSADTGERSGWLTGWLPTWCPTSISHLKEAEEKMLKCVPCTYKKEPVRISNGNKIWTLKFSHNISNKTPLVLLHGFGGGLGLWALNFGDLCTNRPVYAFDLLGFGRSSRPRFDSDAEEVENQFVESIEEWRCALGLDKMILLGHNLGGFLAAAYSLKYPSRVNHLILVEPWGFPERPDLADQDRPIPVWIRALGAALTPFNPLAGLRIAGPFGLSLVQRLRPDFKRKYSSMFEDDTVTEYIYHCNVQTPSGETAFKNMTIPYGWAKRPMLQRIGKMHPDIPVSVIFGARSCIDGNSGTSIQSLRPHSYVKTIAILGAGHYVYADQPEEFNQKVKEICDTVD
Consider `CCc1ccc(N(CC(=O)NCc2cccnc2)S(=O)(=O)c2ccccc2)cc1`, for which the inhibition (commonly the drop in the measured response relative to a control, in per cent) was 8.86%.

Consider `COc1ccc(NC(=O)C(c2ccncc2)n2c(=O)c(-c3cc4ccccc4[nH]3)nc3ccccc32)cc1` (stereo not given), for which the inhibition is -4.13%.

On to `OC(CNCC1CCCO1)Cn1c2ccc(Br)cc2c2cc(Br)ccc21` (stereo not given), for which the inhibition was 27.7% (active).

For `O=C(Nc1ccccc1N1CCCC1)c1ccc(F)c(S(=O)(=O)N2CCOCC2)c1`, the inhibition is -7.04%.

Regarding `CCNC(=O)CC1C(=O)N(c2ccc(OC)cc2)C(=O)N1CCOC` (stereo not given), the inhibition was 2.8%.

As to `Cc1ccc(NC(=O)CCC(=O)c2ccc(Br)cc2)cc1`, the inhibition was 4.03%.

For `COc1ccc(C(=O)C2CCCN(C(=O)c3cc4nc(C)cc(C)n4n3)C2)cc1F` (stereo not given), the inhibition was 0.49%.

Take `N#C/C(=C(\O)C(F)(F)F)c1nnc2n1CCCCC2`: the inhibition was 4.79%.

Consider `CN(CC(=O)Nc1cccc2c1CCCC2)S(=O)(=O)c1ccc(Cl)cc1`, for which the inhibition was 4.76%.

`CN(C)CCOc1cccc(Br)c1`: the inhibition was -5.46%.

Take `CN(C)CCOC(=O)C(c1ccccc1)C1(O)CCCC1` (stereo not given): the inhibition was -6.36%.

Consider `COC(=O)[C@@]1(Cc2ccc(F)cc2)[C@H]2c3cc(C(=O)N4CCCC4)n(Cc4ccc(OC(F)(F)F)cc4)c3C[C@H]2CN1C(=O)c1ccccc1`, for which the inhibition is 22.3% (active).

In the case of `Cn1c(=S)sc2ccc3ccccc3c21`, the inhibition is 1.97%.

`COc1ccc2c(c1)c(=Cc1ccc(N(C)C)cc1)c1cc(-c3ccccc3)[n+](C)n12`: the inhibition was 30.2% (active).

For `C=CCNCCCCOc1ccccc1`, the inhibition was -2.87%.

On to `CC(C)(C)C1C/C(=C/c2ccco2)C(=O)/C(=C/c2ccco2)C1` (stereo not given), for which the inhibition was 52.8% (active).

On to `CCN(C(=O)COC(=O)c1cc(NS(=O)(=O)c2ccc(Cl)c([N+](=O)[O-])c2)ccc1O)C1CCCCC1`, for which the inhibition is -3.6%.

On to `Cc1ccc2c(c1)N(CC(=O)N1CCC(C)CC1)C(=O)c1cccnc1O2`, for which the inhibition was -5.07%.

Consider `Cc1cc(C)c(C)c(S(=O)(=O)Nc2ccc(O)cc2)c1C`, for which the inhibition was 4.3%.

For `CC1Cc2ccccc2N1CC(=O)Nc1ccc2c(c1)OC(F)(F)O2` (stereo not given), the inhibition is -17.3%.

As for `CC(C)NC(=S)N1CCN(S(C)(=O)=O)CC1`, the inhibition is -5.54%.

As for `CCc1ccc(-c2cc(C)no2)cc1S(=O)(=O)NCCc1ccc(S(N)(=O)=O)cc1`, the inhibition was -2.59%.

`COc1ccc(/C=C/C(=O)NC(=S)N2CCCC(C(N)=O)C2)cc1` (stereo not given): the inhibition is -2.44%.

As to `CCN1C(=O)/C(=C2\SC(N3CCCCC3)=NC2=O)c2ccccc21`, the inhibition was -2.55%.

With `CCCOC1CCCN(C(=O)c2cc(COc3cncc(Cl)c3)on2)C1` (stereo not given), the inhibition was 1.32%.

On to `COc1ccc(OC)c(/C(C)=N\NC(=O)c2cc3cc(Cl)ccc3n2C)c1`, for which the inhibition is 5.51%.

`O=C(COC(=O)c1cnccn1)Nc1cccc2ccccc12`: the inhibition was -5.15%.

For the molecule `O=C1C=CC(=O)N1c1ccc(N2CCCCC2)cc1`, the inhibition was 29% (active).

As for `Cc1ccc(C(=O)NC(=S)NCc2cccnc2)cc1`, the inhibition is 2.77%.

As for `COc1cc(/C=C(\C#N)C(=O)Nc2ccc3ccccc3c2)c([N+](=O)[O-])cc1OC`, the inhibition was -3.38%.

Take `CCc1nnc(NC(=O)C2CC(=O)N(c3ccc4c(c3)OCCO4)C2)s1` (stereo not given): the inhibition was -9.44%.

On to `COc1ccc(CCNC(=O)c2nnc(CS(=O)(=O)c3ccccc3)o2)cc1OC`, for which the inhibition is 23.8% (active).

As to `Cc1csc(NC(=O)C2CCN(S(=O)(=O)c3ccccc3)CC2)n1`, the inhibition was 2.8%.

With `CC1(C(=O)NCc2ccc3c(c2)OCO3)CCN1C(=O)Cc1cccc2ccccc12` (stereo not given), the inhibition is 0.84%.

As to `COc1ccc(/C=C/C(=O)c2ccc(NS(=O)(=O)c3ccc(C)cc3)cc2)cc1O`, the inhibition was 46% (active).

Regarding `CC1(Oc2cccc(F)c2)CCN(Cc2ccccc2OC(F)F)C1` (stereo not given), the inhibition was -9.44%.

Turning to `CCOC(=O)CCC(=O)OCC(=O)NC(C)C1CC2CCC1C2` (stereo not given), the inhibition was -2.3%.

Take `Cc1ccc(-c2ccc(CN3C(C(C)C)C(=O)N(Cc4cn(CCC5OCCCO5)nn4)CCS3(=O)=O)cc2)cc1` (stereo not given): the inhibition was -3.62%.

On to `O=C(CCc1nnc2ccc(NCc3ccco3)nn12)Nc1cc(F)ccc1F`, for which the inhibition was 22.5% (active).

On to `Cc1csc2ncc(C(=O)N(Cc3ccccc3)c3ccccn3)c(=O)n12`, for which the inhibition was 3.35%.

For the molecule `COc1ccc2sc(-c3ccccc3OC)c(-c3ccc(OCCN4CCCC4)cc3)c2c1`, the inhibition was 25.4% (active).

For the molecule `S=C(Nc1ccc(Br)cc1Cl)N1CCC2(CC1)OCCO2`, the inhibition is -3.87%.

`CC(=O)Oc1ccc(C)cc1N1C(=O)c2ccc(C(=O)O)cc2C1=O`: the inhibition was 0.33%.

`NC(=O)C1CCN(C(=O)CC2C(=O)NCCN2Cc2cccc(Oc3ccccc3)c2)CC1` (stereo not given): the inhibition is 4.81%.

Regarding `O=C(NNC(=S)Nc1ccccc1)c1cccc(S(=O)(=O)N2CCOCC2)c1`, the inhibition is -0.88%.

`CC1(C)CC(=O)C=C(c2cccc3c2Oc2ccccc2S3)C1`: the inhibition was -12.2%.

With `O=C(Nc1ccccc1Cl)/C(Cl)=C(\Cl)S(=O)c1ccccc1` (stereo not given), the inhibition was 81.7% (active).

Regarding `O=C(Nc1cccc(Cl)c1Cl)c1ccccc1NC(=O)C1CC=CCC1C(=O)O` (stereo not given), the inhibition is -5.77%.

On to `C=C(C)C(=O)O[C@H]1C/C(C)=C\C(=O)/C=C(\C)[C@H](O)[C@@H]2OC(=O)C(=C)[C@@H]21`, for which the inhibition is 27% (active).

Regarding `O=C(COC(=O)c1ccc(F)c(S(=O)(=O)N2CCOCC2)c1)NCc1ccc2c(c1)OCO2`, the inhibition was 2.94%.

Consider `COCCN1CCn2c(nc3cc(NS(C)(=O)=O)ccc32)C1`, for which the inhibition was 3.04%.

On to `Cc1ccc(CN2C(=O)CCC2C(=O)NCCCN2CCCCC2C)cc1` (stereo not given), for which the inhibition is 1.42%.

Take `Nn1c(SCc2ccccc2)nnc1C1CCCCC1`: the inhibition is 7.84%.

Regarding `COC(=O)[C@@]1(Cc2ccc(F)cc2)[C@H]2c3cc(C(=O)N4CCCC4)n(C[C@H](O)CO)c3C[C@H]2CN1C(=O)c1ccccc1`, the inhibition was 6.42%.

Regarding `COCCNC(=O)CN(Cc1ccco1)C(=O)CCC(=O)Nc1nccs1`, the inhibition was 7.43%.

As to `CCc1ccc(NC(=O)CSc2nnc(-c3cnccn3)n2Cc2ccco2)cc1`, the inhibition was 23.2% (active).

`CC(C)CCOc1ccc(C(=O)C[N+]2(C)CCOCC2)cc1`: the inhibition was 1.19%.

For `O=C(N/N=C/C=C/c1ccco1)c1cccs1`, the inhibition is 36.5% (active).

For the molecule `Cc1ccc(NC(=O)Cn2sc3ccccc3c2=O)cc1`, the inhibition is 71.6% (active).

Consider `Cc1ccc(CS(=O)(=O)CCC(=O)NC2CC2)cc1`, for which the inhibition was 0.91%.

`Cc1ccc(NC(=O)c2ccc(Cl)nc2)cc1S(=O)(=O)N1CCOCC1`: the inhibition is -3.8%.

`O=C(NCc1ccccc1Cl)c1csc([C@@H]2O[C@H](CO)[C@@H](O)[C@H]2O)n1`: the inhibition was -7.69%.

On to `CC(C)(C)C(=O)N1CCC[C@@]1(CO)C(=O)O`, for which the inhibition is 0.41%.

For `CCN(CC)S(=O)(=O)c1cccc(-c2n[nH]c(=S)n2/N=C/c2ccc(C(=O)OC)cc2)c1`, the inhibition was -11.2%.

Consider `COc1ccc([N+](=O)[O-])cc1N(CC(=O)Nc1ccccc1C(=O)N1CCOCC1)S(C)(=O)=O`, for which the inhibition was -1.59%.

On to `CC1CCC(NS(=O)(=O)c2ccc3c(c2)CC(=O)N3)CC1` (stereo not given), for which the inhibition was 2.49%.

`Cc1[nH]c(=O)c(C(=O)/C=C/c2ccccc2)c2c1CCCC2`: the inhibition is 32.6% (active).

Consider `CC1=NN(C(C)C)C(=O)C1`, for which the inhibition is -11.8%.

As for `O=C(Cn1cc(C(=O)C2CC2)c2ccccc21)Nc1ccccc1Cl`, the inhibition was -0.4%.

As to `c1ccc(-c2c[nH]c(-c3ccccc3)c2)cc1`, the inhibition was -5.36%.

In the case of `CC1CCCC(NC(=O)COC(=O)c2ccccc2C(=O)N(C)C2CCCCC2)C1C` (stereo not given), the inhibition was 1.5%.

Consider `CC(C)C1Cc2[nH][nH]c(=O)c2C(c2ccc(Cl)cc2)O1` (stereo not given), for which the inhibition is 4.21%.

With `CCOc1cc(C(=O)O)ccc1OCCOc1ccccc1`, the inhibition was -0.9%.

On to `Cc1cc2c(cc1S(=O)(=O)NCc1ccc(Cl)cc1)OCC(=O)N2`, for which the inhibition is 5.73%.

As to `COc1cccc(C(CC(=O)NCCN2CCOCC2)NS(=O)(=O)c2ccc(C)cc2)c1OC` (stereo not given), the inhibition is 9.39%.

With `Fc1ccc(N2N=C(c3cccs3)CC2c2ccco2)c(F)c1` (stereo not given), the inhibition was -11.2%.

For the molecule `Cn1cc(S(=O)(=O)N2CCN(c3ccc(F)cc3)CC2)c(=O)n(C)c1=O`, the inhibition is 2.58%.

`O=S(=O)(c1ccc2ccccc2c1)N1CCN(S(=O)(=O)N2CCOCC2)CC1`: the inhibition is -1.34%.

As for `COc1ccc(/C(O)=C2/C(=O)C(=O)N(CC3CCCO3)C2c2ccc(OC)c(OC)c2)cc1` (stereo not given), the inhibition was 1.46%.

In the case of `CC(=O)c1ccc(NC(=O)CCc2nnc3ccc(NCc4ccco4)nn23)cc1`, the inhibition was 27.9% (active).

Regarding `COc1ccccc1CNS(=O)(=O)c1cc(C(=O)NCc2ccccn2)c(Cl)cc1Cl`, the inhibition is 2.36%.

As to `CC(=O)Nc1ccc(C(=O)/C=C/c2ccc[nH]2)cc1`, the inhibition was 11.6%.

Consider `CC1Cc2ccccc2N1CC(=O)Nc1ccc(S(N)(=O)=O)cc1` (stereo not given), for which the inhibition is 26.1% (active).

For the molecule `O=C(CSc1nc(C2CC2)nc2ccccc12)Nc1cccc(O)c1`, the inhibition is -2.61%.

With `CCO[C@H]1OC(C(=O)Nc2ccccc2)=C[C@@H](C2CC2)[C@@H]1CCCO`, the inhibition is -3.76%.

Consider `O=[N+]([O-])c1c(NCCO)cc(Sc2nc3ccccc3s2)c2nonc12`, for which the inhibition is 42.8% (active).

`COc1ccc(C(=O)/C=C/c2ccc(-c3ccccc3)cc2)cc1CSCC(=O)O`: the inhibition is 14.9%.

In the case of `CC1CCCN(CCCNC(=O)CN2C(=O)COc3ccc(S(=O)(=O)N4CCOCC4)cc32)C1` (stereo not given), the inhibition was -1.77%.

Consider `CCOC(=O)N1CCN(S(=O)(=O)c2ccc3c(c2)C(C)C(=O)N3)CC1` (stereo not given), for which the inhibition was 2.99%.

For `COc1ccc(N(Cc2cc3ccc(C)cc3[nH]c2=O)S(=O)(=O)c2ccccc2)cc1`, the inhibition is -3.39%.
